# Results published in ChEMBL document CHEMBL3988442, “University of Dundee, Small-Polar-MMV Screening Library” (2021).
# About 1,200 (3.2%) of roughly 38,000 compounds showed an effect of 50% or more. The median lay at about -58%. The sample holds strong results, similar compounds and a random draw of the others, so the mix is not that of the screen.
# System: Plasmodium falciparum
# Test: Calibr Malaria Delayed Death Assay SOP
# Assay type: functional, organism-based
# Parameters: scale not given: in the data most compounds retested in dose-response had high values
# Conditions: concentration 4.99e-06 (unit not given; other assays of the set use mol/L)
row,Structure (SMILES),Percent Effect [%]
1,NCCc1nc(N(Cc2cncs2)C2CC2)c2ccccc2n1,-36.69
2,O=C(CNc1cc(-n2cnnn2)ccc1F)Nc1ccccc1Cl,-49.6
3,Cc1sc2nc(C(F)(F)F)nc(N3CCC(NS(C)(=O)=O)CC3)c2c1C,27.92
4,CC(C)[C@H]1CN(S(=O)(=O)c2cccnc2)C[C@@H]1N,-121.7
5,Clc1ccccc1C1(c2ccnc(-c3ncccn3)n2)CCNCC1,-58.98
6,COc1ccc(F)c(CN2CCCC(O)(CNC3CCCCC3)C2=O)c1 (centres undefined),69.02
7,Cc1cnc(N2CCN(C)CC2)nc1-c1ccnn1C,-103.6
8,Cc1cccc(NC(=O)N2CCn3cnc(COCC4CC4)c3C2)c1,-185.1
9,Cc1nnc(NC(=O)CN2CCCC(c3ccn[nH]3)C2)s1 (centres undefined),85.62
10,Cc1cccc2nc(CNCc3cccc4c3OCCCO4)cn12,46.47
11,Cc1ccnc(NC(=O)C2CCN(CCCn3ccnc3C)CC2)c1,23.63
12,CC(=O)c1c(O)n(C)c2ccccc12,-129.1
13,Cc1ccc(NC2CCN(C(=O)c3ccc(C#N)cc3)CC2)nn1,-90.82
14,CC/C=C(\C)CN1CCC(CNC(=O)c2ccc(=O)[nH]c2)CC1,-93.37
15,CNC(=O)[C@H]1C[C@@H]2CN(C(=O)NCCc3ccccc3)C[C@H]1O2,-57.69
16,C[C@@H]1CN(C2(C(=O)N3CCNCC3)Cc3ccccc3C2)C[C@H](C)O1,61.74
17,c1ccc(CNc2ncc(CN3CCCN4CCC[C@H]4C3)cn2)cc1,-75.33

row,Structure (SMILES),Percent Effect [%]
1,CNC(=O)c1cn2cc(-c3cccc(Cl)c3)n(CC3CC3)c(=O)c2n1,19.26
2,CC(=O)Nc1ccc(-c2ccccc2CCN)cc1,-117.7
3,COc1cc(N2CCC3(CCCN(Cc4ccccn4)C3)C2)ncn1.O=C(O)C(F)(F)F (centres undefined),-7.04
4,Cc1cc(C[C@@H]2CCC[C@H]2NCc2ccccc2C)on1.O=C(O)CC(O)(CC(=O)O)C(=O)O,63.44
5,Cc1cccc2[nH]c(-c3cn(C4CCNCC4)nn3)nc12,72.76
6,Fc1ccc(Oc2ccc(CNCC3CNc4ccnn4C3)cn2)cc1 (centres undefined),-107.9
7,CC(C)(O)CN1CCN(C(=O)c2cccn2Cc2ccccc2)CC1,-70.89
8,CO[C@@H]1CCN(Cc2c(C)noc2C)[C@@H]2CN(Cc3ccco3)C[C@@H]21.O=C(O)C(F)(F)F.O=C(O)C(F)(F)F,39.75
9,Cc1ccc(-c2cn[nH]c2C2CCCN(c3cc(N)ncn3)C2)cc1 (centres undefined),-38.82
10,COC(C)Cc1nc(-c2cnn3c(C)cc(C)nc23)no1 (centres undefined),-0.05951
11,O=C(CCCn1cncn1)NC1CCc2nccn2C1 (centres undefined),-11.39
12,CC(CNC(=O)NCc1ccoc1)N1CCc2sccc2C1 (centres undefined),-8.458
13,Cn1cnc2c1CCN(Cc1ccc(Cl)c3cccnc13)C2,-32.7
14,Cc1csc(CN(C)C(C)C(=O)N2CCc3ccccc3C2)n1 (centres undefined),-122.6
15,OC(CNC1CCSCC1)c1cccc(OCc2ccccc2)c1 (centres undefined),73.71
16,CCc1cnc(N)nc1NCCn1cc(Cl)cn1,54.15
17,COc1cc(F)ccc1-c1cc(N)ccn1,50.95
